PubChem BioAssay
Values without a mark were called inactive. Activity calls are given as the source filed them. Unless noted, no rule for the calls is given here.

Test system: not listed separately
Assay: human hepatoma cell viability loss – ATP luminescence, cytotoxicity control for P. falciparum antimalarial project, primary screen (AID 2303;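 active = inhibition above 50%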;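 also: 0% = DMSO wells and 100% = digitonin-killed cells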)
Details: HepG2 viability, 24-48 h, at 10 µM, stronger effect = higher value

SMILES	inhibition
COc1ccccc1CC1CCCN(C2CCC(NC(=O)c3cc4ccccc4[nH]3)CC2)C1 (stereo unspecified)	23%
COc1ccc2nccc([C@@H](O)CN3CCC(NC(=O)/C=C/c4cccc(NC(C)=O)c4)CC3)c2c1	5%
c1ccc(-c2cc(NCc3cccc4ccccc34)c3[nH]ncc3n2)cc1	7%
Cn1nc(-c2ccc(NC(=O)Nc3cc(C(F)(F)F)ccc3F)c(F)c2)c2cnc(NCCCn3ccnc3)nc21	45%
COc1ccc2nccc(N3CCN(CCNCc4ccc5c(n4)NC(=O)CS5)CC3)c2c1	18%
FC(F)(F)c1ccc2nc(-c3ccc(-c4cccc(CNCCc5ccncc5)c4)s3)[nH]c2c1	20%
O=C(NCCCCN1CCC(c2ccc3c(c2OC(=O)c2ccc(NC(=O)c4ccc(Cl)cc4)cc2)CCCC3)CC1)c1ccc(NC(=O)c2ccc(Cl)cc2)cc1	62% (active)
NCCCCNc1cc(-c2ccnc(Nc3cccc(Cl)c3)n2)ccn1	46%
CCCN1CCN(c2ccccc2NS(=O)(=O)c2ccc(C(=O)Nc3ccc(Cl)cc3)cc2)CC1	17%
Cc1ccc(C(=O)Nc2ccc(Nc3ccnc4cc(-c5ccncc5)ccc34)cc2O)cc1	14%
Cc1cc(NCCC(=O)NCc2cccc(F)c2)nc(NCCc2ccc(F)cc2)n1	0%
Cc1ccc(Nc2nccc(NCC(O)c3cccc(C(F)(F)F)c3)n2)cc1 (stereo unspecified)	19%
CC(C)NCc1ccc(-c2cccc(-c3nc4ccc(F)cc4[nH]3)c2)cc1	14%
Cn1c2ccccc2c2c3ccccc3c(CNC(CO)(CO)CO)cc21	67% (active)
COc1ccc(CNCc2ccccc2)cc1-c1cccc(S(=O)(=O)NCCN2CCCC2)c1	37%
CC(=O)Nc1nc(N)c2c(ccc3c2ccn3CC(C)C)n1	66% (active)
c1ccc2[nH]c(-c3ccc(-c4ccc(CN5CCN(c6ccncc6)CC5)cc4)cc3)nc2c1	48%
O=C(NCc1cccc(CN2CCOCC2)c1)c1cc(Br)cc(N2CCN(c3ccncc3)CC2)c1	25%
Cc1[nH]c(C)c(-c2ccc(-c3ccc(Cl)cc3)nc2)c(=O)c1Br	21%
COCCn1c(-c2cccc(Cl)c2)nn(-c2ccc([N+](=O)[O-])cc2Cl)c1=S	2%
O=C(Cn1c(CCc2cccc(F)c2F)cc(=O)c2ccccc21)N(Cc1ccc(-c2ccc(C(F)(F)F)cc2)cc1)C1CCN(CCO)CC1	82% (active)
COc1ccccc1NC(=O)CSc1nc2cccnc2n1-c1ccccc1OC	-4%
CC(C)N(Cc1cnc(N)c(C#N)n1)c1ccc(Cl)c(Cl)c1	-1%
c1cc(CNc2ncc(-c3ccsc3)c(-c3nccs3)n2)ccn1	18%
Cc1ccccc1C1CCN(C2CCC(NC(=O)/C=C/c3ccccc3C(F)(F)F)CC2)CC1 (stereo unspecified)	63% (active)
FC(F)(F)c1ccc2nc(-c3ccc(-c4ccc(CNCC5CCCO5)cc4)cc3)[nH]c2c1 (stereo unspecified)	33%

Molecular target: L-lactate dehydrogenase (Plasmodium falciparum (isolate CDC / Honduras)) (UniProt Q27743)
Assay: PfLDH activity inhibition – cell lysate, 3D7 strain, counter-screen for P. falciparum growth inhibition project (AID 2304);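 also: 0% = vehicle and 100% = reference inhibitor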
Details: P. falciparum 3D7 crude extract, LDH APAD/NBT absorbance; at 2 µM; stronger effect = higher value

Chain of L-lactate dehydrogenase (Plasmodium falciparum (isolate CDC / Honduras)) (Q27743 whole entry, looked up): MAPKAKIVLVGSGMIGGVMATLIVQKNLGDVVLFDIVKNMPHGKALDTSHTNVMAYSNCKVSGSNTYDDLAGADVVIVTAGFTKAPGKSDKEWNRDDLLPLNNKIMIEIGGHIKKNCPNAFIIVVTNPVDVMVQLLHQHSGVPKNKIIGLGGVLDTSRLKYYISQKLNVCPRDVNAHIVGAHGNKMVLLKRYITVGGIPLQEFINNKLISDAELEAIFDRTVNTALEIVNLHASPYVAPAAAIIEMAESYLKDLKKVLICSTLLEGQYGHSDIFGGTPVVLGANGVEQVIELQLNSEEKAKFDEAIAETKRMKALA

SMILES	inhibition [%]
CCN1CCC(N(Cc2ccc(-c3ccc(Cl)cc3)cc2)C(=O)Cn2c(CCc3cccc(F)c3F)cc(=O)c3ccccc32)CC1	-7
O=C(c1ccc(Cl)cc1)C1CCCN(C2CCN(CCc3ccccc3)CC2)C1 (stereo unspecified)	1
N#Cc1ccc2c(c1)CCN(CCC1CCC(NC(=O)c3cc4cccc([N+](=O)[O-])c4[nH]3)CC1)C2 (stereo unspecified)	-5
CCCCNC(=O)C(C)NC(=O)c1ccc(O)c(-c2ccc(Cl)c(Cl)c2)c1 (stereo unspecified)	2
CCN(CC)CCOc1ccc(C(O)(C#CC(O)(c2ccc(Br)cc2)c2ccc(OCCN(CC)CC)cc2)c2ccc(Br)cc2)cc1 (stereo unspecified)	7
CC(=O)c1ccc(Nc2c(C(N)=O)cnc3cc(-c4c(C)noc4C)ccc23)cc1	3
O=C(/C=C/c1c[nH]c2ccccc12)NCCCCCN1CCC(c2c[nH]c3ccccc23)CC1	5
CN1CCCC1CCNCc1ccc(-c2ccc(CNCCc3ccccc3)cn2)cc1 (stereo unspecified)	2
NC1=NC(c2ccccc2)(c2ccccc2)C(=O)N1Cc1ccc(-c2cccnc2)cc1	5
CCCCCCNC(=O)C1Cc2c([nH]c3ccc(C)cc23)C2(CCN(Cc3ccccc3)CC2)N1 (stereo unspecified)	6
Cc1ccc2nc(C)cc(NN=CC=Cc3ccccc3)c2c1	4
CCOc1c(CNCCCNc2cc(=O)c3ccccc3[nH]2)cc(I)cc1OC	2
CC(=O)CSC(C=Cc1ccc(N(C)C)cc1)=Nc1ccccc1	-4
N#Cc1ccc(N(CCOc2ccc3c(c2)CCC(=O)N3)Cc2ccccc2C(F)(F)F)cc1C(F)(F)F	1
COc1ccccc1CC1CCCN(C2CCC(NC(=O)c3cc4ccccc4[nH]3)CC2)C1 (stereo unspecified)	-2
COc1ccc2nccc([C@@H](O)CN3CCC(NC(=O)/C=C/c4cccc(NC(C)=O)c4)CC3)c2c1	0
c1ccc(-c2cc(NCc3cccc4ccccc34)c3[nH]ncc3n2)cc1	-8
Cn1nc(-c2ccc(NC(=O)Nc3cc(C(F)(F)F)ccc3F)c(F)c2)c2cnc(NCCCn3ccnc3)nc21	0
COc1ccc2nccc(N3CCN(CCNCc4ccc5c(n4)NC(=O)CS5)CC3)c2c1	-2
FC(F)(F)c1ccc2nc(-c3ccc(-c4cccc(CNCCc5ccncc5)c4)s3)[nH]c2c1	-6

SMILES	inhibition [%]
O=C(NCCCCN1CCC(c2ccc3c(c2OC(=O)c2ccc(NC(=O)c4ccc(Cl)cc4)cc2)CCCC3)CC1)c1ccc(NC(=O)c2ccc(Cl)cc2)cc1	-2
NCCCCNc1cc(-c2ccnc(Nc3cccc(Cl)c3)n2)ccn1	1
CCCN1CCN(c2ccccc2NS(=O)(=O)c2ccc(C(=O)Nc3ccc(Cl)cc3)cc2)CC1	-2
Cc1ccc(C(=O)Nc2ccc(Nc3ccnc4cc(-c5ccncc5)ccc34)cc2O)cc1	1
Cc1cc(NCCC(=O)NCc2cccc(F)c2)nc(NCCc2ccc(F)cc2)n1	-1
Cc1ccc(Nc2nccc(NCC(O)c3cccc(C(F)(F)F)c3)n2)cc1 (stereo unspecified)	-6
CC(C)NCc1ccc(-c2cccc(-c3nc4ccc(F)cc4[nH]3)c2)cc1	-4
Cn1c2ccccc2c2c3ccccc3c(CNC(CO)(CO)CO)cc21	-1
COc1ccc(CNCc2ccccc2)cc1-c1cccc(S(=O)(=O)NCCN2CCCC2)c1	-8
CC(=O)Nc1nc(N)c2c(ccc3c2ccn3CC(C)C)n1	-3
c1ccc2[nH]c(-c3ccc(-c4ccc(CN5CCN(c6ccncc6)CC5)cc4)cc3)nc2c1	-3
O=C(NCc1cccc(CN2CCOCC2)c1)c1cc(Br)cc(N2CCN(c3ccncc3)CC2)c1	-2
Cc1[nH]c(C)c(-c2ccc(-c3ccc(Cl)cc3)nc2)c(=O)c1Br	3
COCCn1c(-c2cccc(Cl)c2)nn(-c2ccc([N+](=O)[O-])cc2Cl)c1=S	-2
O=C(Cn1c(CCc2cccc(F)c2F)cc(=O)c2ccccc21)N(Cc1ccc(-c2ccc(C(F)(F)F)cc2)cc1)C1CCN(CCO)CC1	0
COc1ccccc1NC(=O)CSc1nc2cccnc2n1-c1ccccc1OC	-3
CC(C)N(Cc1cnc(N)c(C#N)n1)c1ccc(Cl)c(Cl)c1	-5
c1cc(CNc2ncc(-c3ccsc3)c(-c3nccs3)n2)ccn1	-7
Cc1ccccc1C1CCN(C2CCC(NC(=O)/C=C/c3ccccc3C(F)(F)F)CC2)CC1 (stereo unspecified)	-1
FC(F)(F)c1ccc2nc(-c3ccc(-c4ccc(CNCC5CCCO5)cc4)cc3)[nH]c2c1 (stereo unspecified)	-3
